About 83,000 compounds went through this panel and 20% of them were active in at least one assay; those are over-represented in the sample as a whole.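 Results are percent growth after 48 hours of single-concentration exposure. 100 means growth as in untreated cells, lower positive values show inhibition; negative values down to -100 show cell death.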 Unmarked numbers belong to inactive results. Calls of active or inactive are those of the source. The calls were made as follows: active = growth percent below 10; inactive = the rest.

25 molecules from PubChem BioAssay (NCI) can be followed below.

Holding throughout (test): NCI-60 one-dose screen, 48 h (100 = growth as untreated, 0 = no growth, -100 = all killed)
Settings in all cases: 10 µM unless noted

The test system of experiment [1] is DU-145 prostate.
In experiment [2] the test system is K-562 leukemia.
Experiment [3] concerns MALME-3M melanoma.
Experiment [4] concerns MDA-MB-231 breast.
Experiment [5] concerns RXF 393 renal.
In experiment [6] the test system is SF-268 CNS.
In experiment [7] the test system is SF-295 CNS.
Experiment [8] deals with SF-539 CNS.
Experiment [9] deals with UACC-257 melanoma.
Experiment [10] relates to M14 melanoma.

As for `CCC(=O)Oc1ccc(/C(=C(/C)Cc2cccc(OC)c2)c2ccc(OCCN(C)C)cc2)cc1`, the growth in experiment [1] is 93.3%; in experiment [2], -26.5% (active); in experiment [3], 100%; in experiment [4] it was 88.2%; in [5], 88.6%; in experiment [6], 86.3%. The growth in [7] is 99.2%; in experiment [8] it was 90.3%; in [9], 118%; in experiment [10], 31.8%.
Turning to `N=C(N)c1ccc(-c2cc(Cl)cc(Cl)c2)cn1`, the growth in experiment [1] is 99.5%; in experiment [2], 17.5%; in experiment [3], 95.8%; in experiment [4], 85.6%; in experiment [5] it was 41.5%; in experiment [6], 84.9%. In addition, the growth in experiment [7] was 98.2%; in experiment [8], 89.6%; in experiment [9], 102%; in experiment [10], 96.4%.
Turning to `C/C(=C\c1ccc(OCC(=O)O)c(Cl)c1Cl)[N+](=O)[O-]`, the growth in experiment [1] is 108%; in experiment [2], 88%; in experiment [3], 135%; in [4] it was 113%; in experiment [5], 136%; in experiment [6], 95.2%. For the same molecule, the growth in experiment [7] is 116%; in experiment [8], 103%; in [9], 90.4%; in experiment [10] it was 102%.
As to `COc1ccc(CCNC2=CC(=O)CCC2)cc1OC`, the growth in experiment [1] was 124%; in [2], 95.3%; in [3] it was 92.2%; in [4], 104%; in experiment [5], 119%; in [6] it was 104%. Further, the growth in experiment [7] is 104%; in experiment [8], 106%; in [9] it was 117%; in experiment [10], 104%.
`CCOC(=O)c1cn2c3c(cccc3c1=O)C(=O)/C(=C/c1cccc(Cl)c1Cl)C2`: the growth in experiment [1] is 106%; in experiment [2], 91%; in experiment [3], 116%; in experiment [4], 89.5%; in [5], 87%; in [6], 87.9%. In addition, the growth is 95.8% in experiment [7], 101% in [8], 87.5% in experiment [9] and 98.7% in experiment [10].
With `COc1ccc(S(=O)(=O)NCCCNc2nccc(-n3ccc4cccnc43)n2)cc1`, the growth was 91.7% in experiment [1]; 77.7% in [2]; 121% in experiment [3]; 91.1% in experiment [4]; 95.5% in experiment [5]; 89.6% in [6]. Further, the growth in [7] is 94.7%; in [8], 100%; in experiment [9] it was 111%; in experiment [10] it was -14.4% (active).
Turning to `OB(O)c1cccc(-c2nc3ccc4[nH]ncc4c3c3c2CCCC3)c1F`, the growth was 49.5% in experiment [1]; 66.2% in [2]; 120% in experiment [3]; 40.9% in [4]; -20.1% (active) in experiment [5]; 53% in experiment [6]. Moreover, the growth in experiment [7] is 69.3%; in experiment [8], 8.65% (active); in [9] it was 115%; in experiment [10], 79.7%.
In the case of `CN(CCCCCl)P(=O)(OCc1ccc([N+](=O)[O-])o1)C(F)(F)C[C@H](NC(=O)CNC(=O)c1ccc(N=[N+]=[N-])cc1)C(=O)NCCc1ccc(O)cc1` (stereo not given in full), the growth in [1] is 117%; in [2], 40.4%; in experiment [3], 79.6%; in experiment [4], 108%; in experiment [5], 47.6%; in [6], 98.1%. Moreover, the growth was 101% in [7], 104% in experiment [8], 104% in [9] and 90% in [10].
Regarding `CN(C)c1oc(C2OC2c2ccccc2)nc1C#N` (stereo not given), the growth was 107% in [1]; 106% in experiment [2]; 95.9% in experiment [3]; 87.3% in experiment [4]; 86.7% in [5]; 95.7% in [6]. The growth in experiment [7] was 98.8%; in experiment [8], 104%; in [9], 83%; in experiment [10], 104%.
Consider `N=C(N)c1ccc(-c2ccc(-c3ccc(-c4cccs4)s3)s2)cc1`, for which the growth is 90.4% in [1]; 58% in experiment [2]; 85% in experiment [3]; 81.1% in [4]; 80.7% in experiment [5]; 93.5% in experiment [6]. Besides, the growth was 101% in [7], 88.5% in [8], 99.3% in experiment [9] and 100% in experiment [10].
In the case of `CC(C)(C)n1cc(-c2ccnc(NCCNS(=O)(=O)c3ccc(Cl)cc3)c2)c(-c2cccc(O)c2)n1`, the growth in experiment [1] is 80.6%; in experiment [2], 6.91% (active); in experiment [3], 64.4%; in experiment [4], 56.6%; in experiment [5], 64.3%; in experiment [6], 54.7%. Moreover, the growth in [7] was 54.4%; in experiment [8] it was 68.1%; in experiment [9], 64.8%; in experiment [10], 62.8%.
As for `CC1=NC2=CC=CC3=NC(C(Cl)(Cl)Cl)=NC(=N1)N23`, the growth in experiment [1] is 50.4%; in [2], 80.2%; in [3], 33.6%; in experiment [4], 81.3%; in experiment [5], 38%; in [6], 78%. Besides, the growth is 95.6% in [7], 88.9% in [8], 63.9% in [9] and 79.3% in [10].
Regarding `Fc1ccc(-c2nc(-c3nc4ncccc4[nH]3)cc3c2[nH]c2ccccc23)cc1F`, the growth in experiment [1] was 49%; in experiment [2] it was 78.5%; in [3] it was 78.5%; in [4], 53.9%; in [5] it was 73.1%; in experiment [6], 71.1%. Further, the growth is 86.9% in experiment [7], 79.6% in experiment [8], 92.2% in experiment [9] and 78.8% in [10].
With `CN1C(=O)N(C)C2C1NN=c1s/c(=C\C=C\c3ccccc3)c(=O)n12` (stereo not given), the growth was 69.3% in experiment [1]; 20.6% in experiment [2]; 62.6% in experiment [3]; 65% in experiment [4]; 77.7% in experiment [5]; 67.2% in [6]. Further, the growth in experiment [7] was 45.7%; in [8], 54.8%; in [9], 73.4%; in experiment [10], 41.5%.
Turning to `O=C(NS(=O)(=O)c1ccc2ccccc2c1)n1cc(-c2ccncc2)c(-c2ccc(Cl)c(O)c2)n1`, the growth in experiment [1] is 113%; in experiment [2], 85.6%; in experiment [3], 17.1%; in [4] it was 49.6%; in [5] it was 52.9%; in [6] it was 96.2%. Also, the growth in experiment [7] was 91.1%; in [8], 80.9%; in experiment [9], 31.9%; in experiment [10], 28.4%.
In the case of `CCN(CC)CCOc1ccc(Cl)c(C)c1`, the growth in experiment [1] was 107%; in experiment [2] it was 111%; in experiment [3], 94.4%; in [4] it was 104%; in experiment [5], 104%; in experiment [6], 98%. The growth was 118% in experiment [7], 108% in [8], 99.5% in experiment [9] and 103% in experiment [10].
With `Cc1ccc(Nc2nnc(-c3ccc(Cl)cc3)o2)c(C)c1`, the growth was 93.5% in experiment [1]; 24.8% in experiment [2]; 62.1% in experiment [3]; 76.3% in experiment [4]; 93.8% in [5]; 90.3% in [6]. For the same molecule, the growth in [7] is 80.7%; in [8], 79%; in [9], 87.8%; in [10] it was 57.6%.
As for `S=c1[nH]nc(-c2cc3ccc2CCc2ccc(cc2)CC3)n1-c1ccccc1`, the growth is 101% in experiment [1]; 87% in experiment [2]; 100% in experiment [3]; 95% in experiment [4]; 129% in experiment [5]; 113% in experiment [6]. The growth in experiment [7] was 91.7%; in experiment [8] it was 110%; in [9] it was 103%; in experiment [10], 97.2%.
In the case of `COc1ccc2c(c1)[nH]c(=O)c1c3cccc(F)c3cn21`, the growth in experiment [1] is 9.01% (active); in [2], 36.4%; in [3], 50.9%; in experiment [4], 27.7%; in experiment [5] it was -26.9% (active); in experiment [6], 18%. The growth was -32.1% (active) in experiment [7], 22.8% in [8], 44.8% in [9] and 40.4% in experiment [10].
As for `CCOC(=O)NNC(=S)Nc1ccccc1`, the growth in experiment [1] was 118%; in experiment [2], 113%; in experiment [3], 110%; in experiment [4], 115%; in experiment [5], 113%; in experiment [6], 103%. Also, the growth in experiment [7] is 102%; in experiment [8] it was 98.9%; in experiment [9], 102%; in [10], 108%.
On to `COc1ccc(S(=O)(=O)NCCCNc2nccc(-c3c(-c4cccc([N+](=O)[O-])c4)nc4sccn34)n2)cc1`, for which the growth in experiment [1] was 51.6%; in [2], 28.7%; in [3], 58%; in [4] it was 59.5%; in experiment [5], 67.1%; in experiment [6], 49%. In addition, the growth in experiment [7] was 43.7%; in experiment [8], 75.6%; in experiment [9], 53%; in experiment [10] it was 41.6%.
Take `COc1ccc2c(c1)cn1c3ccc(OC)cc3[nH]c(=O)c21`: the growth in experiment [1] was -87.1% (active); in [2], -28.1% (active); in experiment [3] it was 42.1%; in [4] it was -86.9% (active); in [5] it was -82.2% (active); in experiment [6], -14% (active). Further, the growth in experiment [7] was -84.9% (active); in experiment [8], -84.9% (active); in [9], 54.7%; in experiment [10] it was -65.1% (active).
`CCN(CC)CCC(CNc1ccnc2cc(Cl)ccc12)c1ccc(Cl)cc1` (stereo not given): the growth in experiment [1] is 67.7%; in experiment [2] it was -53.9% (active); in experiment [3] it was -83.1% (active); in experiment [4], -32.1% (active); in experiment [5], -90.4% (active); in experiment [6], -8.09% (active). Further, the growth was -75.4% (active) in [7], -78.2% (active) in experiment [8], -79.4% (active) in experiment [9] and -80.2% (active) in experiment [10].
On to `c1cc2[nH]ncc2cc1-c1nc2ccc3[nH]ncc3c2c2c1CCC2`, for which the growth in [1] is 54.3%; in experiment [2] it was 15.4%; in [3] it was 47.3%; in [4], 70.2%; in experiment [5] it was 19.5%; in experiment [6], 56.2%. Also, the growth was 80.6% in experiment [7], 45% in [8], 65.8% in experiment [9] and 21% in [10].
`CN1CCN(Cc2ccc(NC(=O)c3cncc(C#Cc4cnc(N)c5ccncc45)c3)cc2C(F)(F)F)CC1`: the growth in [1] is 22.2%; in experiment [2], -16.8% (active); in [3], -44.5% (active); in [4] it was -33.7% (active); in experiment [5], -30.1% (active); in experiment [6], 24.5%. Also, the growth is 20.8% in [7], -20.6% (active) in experiment [8], 23.8% in experiment [9] and 2.43% (active) in [10].
